# Rows were chosen to be rich in hits. Some 18% of all compounds tested hit in one or more screens of this group.
# TDP1 block: TDP1 (human) enzyme inhibition; Q9NUW8; AID 485290; recombinant TDP1, AlphaScreen DNA substrate cleavage; 350,000 tested, 0.28% active; Potency, µM (doses to about 130 µM), inactives show at the top dose activity change, negative = inhibition, hits mostly inhibitors; note: potency is the fitted concentration of half-maximal effect; % is set by controls: 0 for no effect and ±100 for the full control effect; nearly all actives have a fitted effect of over 40% in size
# Target sequence (Q9NUW8 whole entry, looked up): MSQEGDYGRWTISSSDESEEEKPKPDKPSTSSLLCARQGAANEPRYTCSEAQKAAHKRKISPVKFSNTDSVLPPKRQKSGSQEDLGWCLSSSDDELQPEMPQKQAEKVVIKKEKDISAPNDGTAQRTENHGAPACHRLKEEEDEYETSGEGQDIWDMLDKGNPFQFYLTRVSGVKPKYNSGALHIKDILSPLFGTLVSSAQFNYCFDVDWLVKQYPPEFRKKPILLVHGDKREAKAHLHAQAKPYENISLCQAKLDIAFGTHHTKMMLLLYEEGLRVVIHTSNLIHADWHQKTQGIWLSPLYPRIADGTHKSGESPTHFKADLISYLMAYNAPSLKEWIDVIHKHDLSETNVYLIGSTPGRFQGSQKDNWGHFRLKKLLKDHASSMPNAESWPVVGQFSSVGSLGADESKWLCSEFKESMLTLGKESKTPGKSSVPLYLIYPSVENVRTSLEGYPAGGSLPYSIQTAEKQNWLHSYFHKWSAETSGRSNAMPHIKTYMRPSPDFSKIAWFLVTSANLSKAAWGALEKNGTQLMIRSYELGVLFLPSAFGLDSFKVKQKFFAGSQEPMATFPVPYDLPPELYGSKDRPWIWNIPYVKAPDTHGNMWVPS
#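 Compounds were preincubated with Tdp1 (1 nM final) for 15 min at room temperature before substrate (15 nM final) started a 5 min reaction; beads (10 ug/ml final) were then added for 10 min before AlphaScreen detection.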
# IL1B secr inh: blocks inflammasome-driven IL-1 beta release; THP-1 LPS/ATP IL-1B secretion, AlphaLISA, 16 h; stronger effect = lower value; activity change, % at 57.5 µM; 360,000 tested, 4.7% active; AID 743279; in the data active = activity change below about -50%; inconclusive = mostly about -30% to -49%; note: % is set by controls: 0 for no effect and ±100 for the full control effect
#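 THP-1 cells pretreated 1 hr with compounds (up to 57.5 uM final), then stimulated with LPS (250 ng/mL final) plus ATP (1.25 mM final); secreted IL-1B measured by AlphaLISA after 16 hr, decreased signal indicating inhibition.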
# DT40 TDP1 CPT: DT40-hTDP1 cell growth loss with CPT; chicken DT40 Tdp1-/-;hTDP1 cells + 20 nM CPT, ATP luminescence, 48 h; Potency, µM (titrated, usually from 46.2 µM), inactives show at the highest dose activity change, negative = growth inhibition, most hits filed as inhibitors; 420,000 tested, 12% active; note: potency is the fitted concentration of half-maximal effect; % is set by controls: 0 for no effect and ±100 for the full control effect; nearly all actives have a fitted effect of over 55% in size
#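 Chicken DT40 Tdp1-/- cells complemented with human TDP1, 400 cells/well, exposed to compounds plus 20 nM camptothecin for at least 48 h at 37 C; viability read as ATP content by CellTiter-Glo luminescence.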
# TDP1 cell noCPT: qHTS for Inhibitors of human tyrosyl-DNA phosphodiesterase 1 (TDP1): qHTS in cells in absence of CPT. 420,000 tested, 15% active. AID 686978, 2013. Potency, µM (highest dose often 46.2 µM), without a hit: at the highest dose activity change, negative = growth inhibition, usual class: inhibitors. DT40 Tdp1-/- hTDP1 cells, no CPT, ATP luminescence, 48 h; note: potency is the fitted concentration of half-maximal effect; % is set by controls: 0 for no effect and ±100 for the full control effect; nearly all actives have a fitted effect of over 55% in size
#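 Chicken DT40 Tdp1-/- cells stably complemented with human TDP1 were seeded at 400 cells/well with DMSO in place of 20 nM camptothecin. After compound pinning, cells grew at least 48 hr at 37 °C; viability read by CellTiter-Glo luminescence.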
# TGFb inhibitor: inhibitors of TGF-b signaling; HepG2 CAGA-GFP TGF-b/SMAD3 reporter, GFP fluorescence, 18 h; TGF-beta stimulated, 500 pg/mL final; Potency, µM (titrated, usually from 46.1 µM), without a hit: at the highest dose activity, negative = inhibition, hits mostly inhibitors; 410,000 tested, 1.2% active; note: potency is the fitted concentration of half-maximal effect; % is set by controls: 0 for no effect and ±100 for the full control effect; nearly all actives have a fitted effect of over 65% in size
#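 First, reporter cells (HEPG2 CAGA-GFP) rested 2 h at 37 degrees C. Next, compounds were pinned in and TGF-beta added to 500 pg/mL final. After 18 h, GFP was imaged per cell and summed per well.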
# HepG2 tox: kills HepG2 cells in TGF-b inhibitor counter-screen; HepG2 CAGA-GFP viability, ATP luminescence, 18 h; Potency, µM (doses to about 46.1 µM), inactives show at the top dose activity change, negative = cytotoxicity, actives largely listed as cytotoxic; 410,000 tested, 0.76% active; note: potency is the fitted concentration of half-maximal effect
#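 HepG2 CAGA-GFP cells (1000/well, DMEM with 1% FBS) received compound, then TGF-beta at 500 pg/mL final, and were incubated 18 hours at 37 degrees C. Viability was read by CellTiter-Glo luminescence. Media-only wells were set as complete cell-killing and DMSO as no toxicity.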
# Active calls of the source: *; ? = inconclusive; . = no result shown; [ ] = dose if it differs, or a comment. Unless noted, calls come from the whole dose curve; as a rule, active = well fitted curve in the direction sought with a large enough effect; inconclusive = small, poorly fitted or top-dose-only effect, or another doubt; inactive = no such curve, though single readings can be large; an effect the other way counts as inactive or inconclusive.
SMILES,TDP1 block,IL1B secr inh,DT40 TDP1 CPT,TDP1 cell noCPT,TGFb inhibitor,HepG2 tox
COc1ccccc1CN1CCCC(CN(CCN(C)C)C(=O)c2ccc(C)cc2)C1 (configuration not stated),.,-27.1,-25.0%,-20.2%,-2.3%,-21.3%
Cc1cccc(C)c1-n1c(C)cc(/C=N/NC(N)=S)c1C,9.2%,80.0,7.31µM*,8.2µM*,-31.3%,-1.8%
O=C(CCc1ccccc1)Nc1ccccc1[N+](=O)[O-],8.2%,3.7,-2.0%,1.5%,-18.1%,9.1%
CN(C)CC(O)c1ccc(C=Cc2ccc(Cl)cc2)cc1 (configuration not stated),.,-92.0*,7.31µM*,7.31µM*,-2.5%,-40.9%
O=C(Nc1ccccc1)N1CC[C@@]2(CCCN(C(=O)c3cnccn3)C2)C1,.,.,-6.8%,-3.7%,.,.
Cc1cc(C)cc(N(CCC#N)C(=O)CSc2nc3ccccc3c(=O)[nH]2)c1,-0.3%,-26.4,-7.2%,?,8.5%,-4.9%
Cc1ccc2c(c1)-n1c(nc3cc(C)ccc3c1=O)C(Cc1ccccc1)NC2=O (configuration not stated),1.5%,.,.,.,.,.
CSc1ccccc1NC(=O)CSCc1nc2sc(C)c(C)c2c(=O)[nH]1,-0.9%,44.5,-20.9%,?,-16.0%,-9.5%
O=C(CN1CCCc2ccccc21)Nc1cccc(S(=O)(=O)N2CCOCC2)c1,0.4%,1.7,?,?,-9.9%,7.8%
COc1ccccc1Nc1c2c(nc3ccc(NC(=O)c4ccccc4F)cc13)CCCC2,11.5%,.,5.17µM*,16.4µM*,?,-43.6%
C=CCN1C(c2ccc(Br)cc2)=CS/C1=C(\C#N)c1nnc(N2CCOCC2)n1-c1ccccc1,.,-73.4*,?,-94.1%,-10.2%,-17.8%
Cc1ccc(C)c(NC(=O)C2CCN(c3ncnc4c3nc3n4CCCCC3)CC2)c1,3.7%,.,-10.9%,1.9%,-7.5%,-5.3%
COc1ccc(-c2ccc3c(c2)S(=O)(=O)c2cccc(C(=O)NC4CC4)c2C3=O)cc1OC,-10.5%,-2.4,?,-27.2%,?,6.1%
Cc1c(C(=O)N2CCN(Cc3ccccc3)CC2)oc2c1C(=O)CC(C)(C)C2,8.7%,23.7,?,?,-3.6%,-4.0%
Cc1cc(-c2ccccc2)nc(N/N=C/c2ccccc2F)n1,.,-16.1,?,?,?,-31.9%
C/C(=C\c1ccc2c(c1)OCO2)C(=O)c1c(C)cc(C)[nH]c1=O,4.8%,-23.2,-21.5%,?,10.0%,1.9%
Clc1ccc(CSCCc2ccncc2)cc1,7.5%,-10.6,?,?,-2.6%,-3.7%
Cc1ccc(C)c(NC(=O)COC(=O)c2c(-c3ccccc3)noc2C)c1,.,12.2,-3.7%,-6.9%,4.6%,-2.7%
COc1ccccc1N1CCc2c(C)nc3c(OC)cccc3c21,4.2%,-71.7*,5.8µM*,4.11µM*,?,-38.3%
COc1ccccc1NC(=O)C(C)OC(=O)CCCc1c[nH]c2ccccc12 (configuration not stated),-4.3%[0.505 µM],15.6,2.8%,-3.3%,-1.2%,8.7%
CCOc1ccc(C(=O)NCCn2cc(SCC(=O)Nc3ccc4c(c3)OCCO4)c3ccccc32)cc1,9.7%,.,?,?,?,7.7%
CC12CN3CC(C)(CN(C1)C3c1ccccc1F)C2 (configuration not stated),2.5%,?,16.5%,12.2%,16.8%,51.1%
Cc1ccc(NC(=O)CSC2=Nc3ccccc3C3CC=NN23)c(C)c1 (configuration not stated),6.8%,11.4,20.6µM*,20.6µM*,14.6%,-19.0%
CCCCCCOC(=O)C(C#N)c1nc2ccccc2nc1N1CCOCC1 (configuration not stated),3.1%,-12.7,?,18.4µM*,16.0%,12.7%
CC1CCN(CCOCCOc2ccc(Cl)cc2Br)CC1,-3.1%,?,13µM*,20.6µM*,-3.3%,-31.7%
SMILES,TDP1 block,IL1B secr inh,DT40 TDP1 CPT,TDP1 cell noCPT,TGFb inhibitor,HepG2 tox
CC(C)OCCCNc1sc(S(=O)(=O)c2ccccc2)nc1S(=O)(=O)c1ccc(Cl)cc1,-4.7%,.,?,18.4µM*,-13.4%,-3.2%
CC1(C)Cc2ccccc2C(=O)N1,4.2%,4.0,-0.8%,-2.7%,0.0%,-14.5%
Cc1ccc(C)c(N2CCN(S(=O)(=O)c3c(C)noc3/C=C/N(C)C)CC2)c1,-3.8%,-16.1,?,18.4µM*,-4.0%,-0.8%
Cc1cc(C(=O)N/N=C/c2ccc3c(c2)OCO3)c(C)o1,.,-1.5,-9.6%,?,-1.6%,-19.8%
CCOC(=O)/C(C#N)=C(C)/C=C1\Sc2ccccc2N1CC,2.7%,-2.9,?,18.4µM*,-25.2%,-42.4%
O=C(NCC1CCCO1)c1nn2c(c1Cl)NC(c1ccc(F)cc1)CC2C(F)(F)F (configuration not stated),-3.8%,-16.6,16.4µM*,?,-2.0%,-19.1%
CC(C)NC(=S)N1CCCN(c2ncccc2[N+](=O)[O-])CC1,.,-8.9,-12.0%,9.0%,-1.0%,-9.5%
CCCNC(=O)C1(C)CCCN(C(=O)C2(c3ccc(Cl)cc3)CCCC2)C1 (configuration not stated),.,14.5,?,20.6µM*,-8.2%,-15.1%
CCn1cc(C(=O)O)c(=O)c2cc(F)c(N3CCN(C(=S)NC(=O)c4ccccc4Cl)CC3)cc21,3.9%,7.7,?,?,0.4%,-0.2%
CCC(=O)N1CCc2cc(Br)cc(S(=O)(=O)N3CCCC(C(=O)Nc4cccc(F)c4)C3)c21 (configuration not stated),0.0%,.,23.1µM*,18.4µM*,?,-9.1%
Cc1ccccc1NC(=O)CSc1nc2ccc(NC(=O)c3cccs3)cc2s1,0.5%,.,?,20.6µM*,?,-29.7%
O=C(NCc1ccc(F)cc1)C1CCN(c2cnccn2)CC1,0.0%,20.6,18.4µM*,?,26.8%,13.1%
CCn1c(SCC(=O)NNC(=O)c2ccc(C)cc2)nnc1C(C)C,.,1.2,?,10.3µM*,8.6%,-3.9%
COc1ccc(OC[C@@H](O)CNC(=O)c2cccc3c2C(=O)c2ccc(Cl)cc2S3(=O)=O)cc1,3.8%,0.0,-26.3%,?,-5.5%,-13.2%

# Compound activity (PubChem BioAssay)
